Results published in PMC7862700, “An all-to-all approach to the identification of sequence-specific readers for epigenetic DNA modifications on cytosine”.

What was measured:
Test in all cases: DAPPL (digital affinity profiling via proximity ligation, sequencing); 10 mM Tris-HCl pH 7.5, 50 mM NaCl, 1 mM DTT, 4% glycerol, room temperature, 30 min; GST-TFs on glutathione beads, 16-mer random dsDNA library, 0.1% formaldehyde crosslink after washing; high values mean tight binding
Conditions in all cases: protein: recombinant; tags: N-terminal GST; dsDNA, one strand shown
[1] = molecular target: T1, ETV2 (Homo sapiens, UniProt O00321 1-342)
T1 sequence: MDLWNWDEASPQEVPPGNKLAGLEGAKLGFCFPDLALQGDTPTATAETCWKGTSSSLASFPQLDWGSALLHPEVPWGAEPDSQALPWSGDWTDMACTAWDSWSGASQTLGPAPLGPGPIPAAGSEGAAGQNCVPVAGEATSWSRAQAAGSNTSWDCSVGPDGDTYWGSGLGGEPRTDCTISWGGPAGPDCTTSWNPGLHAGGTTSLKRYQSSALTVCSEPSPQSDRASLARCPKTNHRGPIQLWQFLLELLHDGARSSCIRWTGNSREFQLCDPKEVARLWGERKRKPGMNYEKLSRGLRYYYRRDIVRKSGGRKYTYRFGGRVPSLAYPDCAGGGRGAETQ
In short: (§1)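 The binding signal reported is, for every hexamer, its read frequency for a factor over its read frequency for the tag-only sample. Reads came from pools of yeast-expressed, GST-fused human transcription factors on glutathione beads, barcoded with DNA and mixed with that sample, which were incubated with 200 nmole of a random double-stranded 16-mer DNA library in Tris/NaCl/DTT/glycerol buffer at room temperature for 30 min. After washing, the pools were crosslinked with 0.1% formaldehyde, proximity-ligated with BsaI/T4 ligase for 1 h at 37 °C, PCR-amplified and sequenced on an Illumina NextSeq500.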

[2] = molecular target: T2, ELF3 (Homo sapiens, UniProt P78545 1-371)
T2 sequence: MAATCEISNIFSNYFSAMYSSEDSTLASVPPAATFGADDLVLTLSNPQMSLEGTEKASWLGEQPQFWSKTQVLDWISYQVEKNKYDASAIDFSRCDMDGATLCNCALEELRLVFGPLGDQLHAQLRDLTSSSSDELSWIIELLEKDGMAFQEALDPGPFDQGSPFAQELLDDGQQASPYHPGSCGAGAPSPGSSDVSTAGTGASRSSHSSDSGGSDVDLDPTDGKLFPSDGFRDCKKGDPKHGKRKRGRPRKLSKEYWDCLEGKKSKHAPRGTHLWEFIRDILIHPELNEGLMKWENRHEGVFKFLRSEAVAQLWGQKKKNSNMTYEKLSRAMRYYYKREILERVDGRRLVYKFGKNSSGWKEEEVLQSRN
In short: as §1

[3] = molecular target: ETV1 (Homo sapiens, UniProt P50549 1-477)
Sequence of ETV1 (P50549 whole entry): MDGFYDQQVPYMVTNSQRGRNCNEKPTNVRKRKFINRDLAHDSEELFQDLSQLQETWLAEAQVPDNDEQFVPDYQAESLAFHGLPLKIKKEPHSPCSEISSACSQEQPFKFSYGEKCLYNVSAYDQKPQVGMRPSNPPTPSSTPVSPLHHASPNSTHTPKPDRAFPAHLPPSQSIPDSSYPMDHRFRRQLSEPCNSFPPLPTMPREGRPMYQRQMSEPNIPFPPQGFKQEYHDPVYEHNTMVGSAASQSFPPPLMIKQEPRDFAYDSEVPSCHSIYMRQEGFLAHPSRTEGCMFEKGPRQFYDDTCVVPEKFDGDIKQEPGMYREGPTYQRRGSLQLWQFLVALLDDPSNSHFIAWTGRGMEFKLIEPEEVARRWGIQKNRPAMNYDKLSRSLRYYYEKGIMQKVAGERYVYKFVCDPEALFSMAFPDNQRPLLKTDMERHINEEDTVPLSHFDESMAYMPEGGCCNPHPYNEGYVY
In short: as §1

[4] = molecular target: T3, ERF (Homo sapiens, UniProt P50548 1-548)
T3 sequence: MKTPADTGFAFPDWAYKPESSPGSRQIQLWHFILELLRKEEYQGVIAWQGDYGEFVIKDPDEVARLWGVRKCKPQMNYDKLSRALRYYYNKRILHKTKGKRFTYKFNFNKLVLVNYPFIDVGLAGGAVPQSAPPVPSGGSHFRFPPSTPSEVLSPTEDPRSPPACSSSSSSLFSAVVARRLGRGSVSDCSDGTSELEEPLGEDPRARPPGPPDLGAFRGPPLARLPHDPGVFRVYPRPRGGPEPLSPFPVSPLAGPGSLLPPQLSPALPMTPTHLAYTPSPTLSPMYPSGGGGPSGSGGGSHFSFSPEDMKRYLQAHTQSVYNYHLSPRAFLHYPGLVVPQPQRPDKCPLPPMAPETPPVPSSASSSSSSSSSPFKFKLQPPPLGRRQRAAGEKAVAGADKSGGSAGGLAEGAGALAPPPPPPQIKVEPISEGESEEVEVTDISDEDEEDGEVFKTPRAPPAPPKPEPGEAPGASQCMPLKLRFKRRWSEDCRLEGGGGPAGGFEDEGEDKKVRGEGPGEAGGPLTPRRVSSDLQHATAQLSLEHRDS
In short: as §1

[5] = molecular target: T4, ETV3L (Homo sapiens, UniProt Q6ZN32 1-361)
T4 sequence: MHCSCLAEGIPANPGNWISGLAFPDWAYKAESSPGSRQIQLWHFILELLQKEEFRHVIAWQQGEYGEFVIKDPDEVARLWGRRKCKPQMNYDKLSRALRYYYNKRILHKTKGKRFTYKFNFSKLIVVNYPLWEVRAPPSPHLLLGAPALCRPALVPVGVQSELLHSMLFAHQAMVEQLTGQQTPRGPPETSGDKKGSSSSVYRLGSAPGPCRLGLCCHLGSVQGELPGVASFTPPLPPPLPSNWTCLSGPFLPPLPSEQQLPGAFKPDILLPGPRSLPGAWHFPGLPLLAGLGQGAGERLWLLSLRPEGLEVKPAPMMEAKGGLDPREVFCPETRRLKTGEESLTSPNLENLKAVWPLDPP
In short: as §1

[6] = molecular target: T5, ETS2 (Homo sapiens, UniProt P15036 1-469)
T5 sequence: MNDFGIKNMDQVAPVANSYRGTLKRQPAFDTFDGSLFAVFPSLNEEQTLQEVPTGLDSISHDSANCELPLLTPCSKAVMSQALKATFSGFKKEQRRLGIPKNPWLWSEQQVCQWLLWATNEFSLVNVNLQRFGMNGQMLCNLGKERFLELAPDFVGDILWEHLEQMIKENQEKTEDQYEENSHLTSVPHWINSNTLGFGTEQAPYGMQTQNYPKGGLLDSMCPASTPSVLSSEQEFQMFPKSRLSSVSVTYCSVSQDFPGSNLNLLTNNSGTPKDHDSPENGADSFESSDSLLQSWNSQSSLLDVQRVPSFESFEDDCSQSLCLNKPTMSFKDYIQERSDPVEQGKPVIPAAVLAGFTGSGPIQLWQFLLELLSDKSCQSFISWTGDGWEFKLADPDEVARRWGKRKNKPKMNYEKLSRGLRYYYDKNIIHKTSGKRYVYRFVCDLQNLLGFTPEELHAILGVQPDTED
In short: as §1

[7] = molecular target: T6, SPDEF (Homo sapiens, UniProt O95238 1-335)
T6 sequence: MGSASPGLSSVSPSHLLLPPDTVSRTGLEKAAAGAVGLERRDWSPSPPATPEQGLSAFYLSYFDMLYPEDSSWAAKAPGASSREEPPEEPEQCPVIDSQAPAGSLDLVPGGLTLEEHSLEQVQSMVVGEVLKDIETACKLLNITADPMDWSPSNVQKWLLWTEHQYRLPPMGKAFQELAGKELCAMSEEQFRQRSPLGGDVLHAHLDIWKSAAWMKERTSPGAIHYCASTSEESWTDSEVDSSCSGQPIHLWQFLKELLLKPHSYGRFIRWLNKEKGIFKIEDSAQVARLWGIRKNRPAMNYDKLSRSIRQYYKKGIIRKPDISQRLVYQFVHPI
In short: as §1

[8] = molecular target: T7, ETV7 (Homo sapiens, UniProt Q9Y603 1-341)
T7 sequence: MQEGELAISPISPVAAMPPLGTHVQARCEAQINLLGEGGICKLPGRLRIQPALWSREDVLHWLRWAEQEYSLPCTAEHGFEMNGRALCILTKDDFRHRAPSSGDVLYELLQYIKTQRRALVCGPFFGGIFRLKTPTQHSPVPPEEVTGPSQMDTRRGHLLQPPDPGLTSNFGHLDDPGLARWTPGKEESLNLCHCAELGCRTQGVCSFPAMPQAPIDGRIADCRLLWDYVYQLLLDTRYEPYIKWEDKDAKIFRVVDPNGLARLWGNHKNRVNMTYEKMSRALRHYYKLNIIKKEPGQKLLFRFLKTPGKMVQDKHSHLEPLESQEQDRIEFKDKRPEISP
In short: as §1

[9] = molecular target: T8, ETV3 (Homo sapiens, UniProt P41162-2 1-143)
T8 sequence: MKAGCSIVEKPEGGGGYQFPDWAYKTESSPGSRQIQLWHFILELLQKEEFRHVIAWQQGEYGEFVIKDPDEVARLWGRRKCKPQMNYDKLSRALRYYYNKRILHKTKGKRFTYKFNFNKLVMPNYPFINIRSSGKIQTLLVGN
In short: as §1

[10] = molecular target: ETV6 (Homo sapiens, UniProt P41212 1-452)
Sequence of ETV6 (P41212 whole entry): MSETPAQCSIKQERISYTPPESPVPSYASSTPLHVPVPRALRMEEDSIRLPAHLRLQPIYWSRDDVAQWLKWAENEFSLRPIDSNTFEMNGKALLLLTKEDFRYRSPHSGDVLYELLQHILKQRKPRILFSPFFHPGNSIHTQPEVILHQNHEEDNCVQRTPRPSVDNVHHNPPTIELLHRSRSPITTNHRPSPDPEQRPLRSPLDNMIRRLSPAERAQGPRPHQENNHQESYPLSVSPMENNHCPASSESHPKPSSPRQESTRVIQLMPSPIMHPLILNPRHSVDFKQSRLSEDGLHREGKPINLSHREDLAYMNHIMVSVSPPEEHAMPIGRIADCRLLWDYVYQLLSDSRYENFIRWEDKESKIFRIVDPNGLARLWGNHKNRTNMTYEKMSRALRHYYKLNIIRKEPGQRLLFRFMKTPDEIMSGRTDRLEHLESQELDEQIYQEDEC
In short: as §1

## AAGATC
[1]
  binding signal: 1.13 fold enrichment (6-mer frequency, TF over GST control)
[2]
  binding signal: 1.15 fold enrichment (6-mer frequency, TF over GST control)
[3]
  binding signal: 1.08 fold enrichment (6-mer frequency, TF over GST control)
[4]
  binding signal: 1.12 fold enrichment (6-mer frequency, TF over GST control)
[5]
  binding signal: 1.03 fold enrichment (6-mer frequency, TF over GST control)
[6]
  binding signal: 1.05 fold enrichment (6-mer frequency, TF over GST control)
[7]
  binding signal: 1.27 fold enrichment (6-mer frequency, TF over GST control)
[8]
  binding signal: 1.08 fold enrichment (6-mer frequency, TF over GST control)
[9]
  binding signal: 1.12 fold enrichment (6-mer frequency, TF over GST control)
[10]
  binding signal: 1.01 fold enrichment (6-mer frequency, TF over GST control)
